Measurements from PubChem BioAssay (NCI).
This is part of a sample that, as a whole, favours compounds with a hit. Of some 83,000 tested, about 20% had one in any assay.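 How to read the values: 0–100, growth inhibition (40 = 60% inhibited); 0, no net growth; -100 to 0, cell death (-40 = 40% of starting cells died; -100 = all dead).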 Activity calls are given as the source filed them. Rule for the calls: active = growth percent below 10; inactive = the rest.

Experiments:
Experiment in all cases: NCI-60 one-dose screen, 48 h (100 = growth as untreated, 0 = no growth, -100 = all killed)
Conditions in all cases: 10 µM unless noted
HCT-15 colon = system: HCT-15 colon
HT29 colon = system: HT29 colon
SNB-75 CNS = system: SNB-75 CNS
SNB-19 CNS = system: SNB-19 CNS
U251 CNS = system: U251 CNS
PC-3 prostate = system: PC-3 prostate
SK-MEL-5 melanoma = system: SK-MEL-5 melanoma
UACC-62 melanoma = system: UACC-62 melanoma
LOX IMVI melanoma = system: LOX IMVI melanoma
SK-MEL-28 melanoma = system: SK-MEL-28 melanoma
SK-MEL-2 melanoma = system: SK-MEL-2 melanoma
EKVX NSCLC = system: EKVX NSCLC
SN12C renal = system: SN12C renal
UO-31 renal = system: UO-31 renal
TK-10 renal = system: TK-10 renal
ACHN renal = system: ACHN renal
CAKI-1 renal = system: CAKI-1 renal
A498 renal = system: A498 renal
CCRF-CEM leukemia = system: CCRF-CEM leukemia
MOLT-4 leukemia = system: MOLT-4 leukemia

SMILES	growth (HCT-15 colon)	growth (HT29 colon)	growth (SNB-75 CNS)	growth (SNB-19 CNS)	growth (U251 CNS)	growth (PC-3 prostate)	growth (SK-MEL-5 melanoma)	growth (UACC-62 melanoma)	growth (LOX IMVI melanoma)	growth (SK-MEL-28 melanoma)	growth (SK-MEL-2 melanoma)	growth (EKVX NSCLC)	growth (SN12C renal)	growth (UO-31 renal)	growth (TK-10 renal)	growth (ACHN renal)	growth (CAKI-1 renal)	growth (A498 renal)	growth (CCRF-CEM leukemia)	growth (MOLT-4 leukemia)
COc1cc(C2CC(c3cccc(Br)c3)=NN2C(C)=O)cc(OC)c1OC (stereo not given)	13.4% (inactive)	13.8% (inactive)	12% (inactive)	40.8% (inactive)	12.2% (inactive)	37.1% (inactive)	23% (inactive)	14.8% (inactive)	50.1% (inactive)	70.2% (inactive)	59.1% (inactive)	52.7% (inactive)	41.8% (inactive)	-27.7% (active)	48.4% (inactive)	39.8% (inactive)	39.1% (inactive)	19.1% (inactive)	14.9% (inactive)	19% (inactive)
CCOc1ccc2nc(SCc3nc4n(n3)S(=O)(=O)c3ccccc3N4C)sc2c1	26.9% (inactive)	62.3% (inactive)	-15% (active)	30.6% (inactive)	16.3% (inactive)	19.5% (inactive)	-23.9% (active)	25.9% (inactive)	19.8% (inactive)	45.7% (inactive)	17.9% (inactive)	14% (inactive)	22.2% (inactive)	-46.3% (active)	-8.01% (active)	4.84% (active)	-39.5% (active)	-25.8% (active)	3.93% (active)	4.81% (active)
CCOC(=O)CC1C(COC(=O)NC)OC(n2cnc3c(NC(=O)Nc4ccccc4)ncnc32)C1O[Si](C)(C)C(C)(C)C (stereo not given)	52.2% (inactive)	8.8% (active)	45.4% (inactive)	99.1% (inactive)	52% (inactive)	32.4% (inactive)	23.5% (inactive)	65.1% (inactive)	48.6% (inactive)	71.9% (inactive)	60% (inactive)	67.5% (inactive)	34.8% (inactive)	41.9% (inactive)	87.7% (inactive)	25.8% (inactive)	60.8% (inactive)	77.4% (inactive)	57.4% (inactive)	34.3% (inactive)
O=C(N/N=C/[C@@H](O)[C@H](O)[C@H](O)CO)c1ccc(NC(=O)c2cccnc2)cc1	103% (inactive)	105% (inactive)	90.3% (inactive)	98.7% (inactive)	101% (inactive)	101% (inactive)	106% (inactive)	99.5% (inactive)	101% (inactive)	103% (inactive)	120% (inactive)	100% (inactive)	97.1% (inactive)	82.9% (inactive)	106% (inactive)	101% (inactive)	96.1% (inactive)	102% (inactive)	98.5% (inactive)	113% (inactive)
Cc1ccc2c(n1)C(=O)C(Cl)=C(Nc1ccccc1C(C)C)C2=O	27.6% (inactive)	106% (inactive)	85.7% (inactive)	76.7% (inactive)	80.4% (inactive)	53.9% (inactive)	69% (inactive)	45.2% (inactive)	14.7% (inactive)	65.8% (inactive)	64% (inactive)	95.8% (inactive)	23.7% (inactive)	57% (inactive)	165% (inactive)	49.2% (inactive)	35% (inactive)	99.7% (inactive)	35.7% (inactive)	31.9% (inactive)
CCC(C)(c1cc(C(C)(C)C)c(O)c(C(C)(C)C)c1)c1cc(C(C)(C)C)c(O)c(C(C)(C)C)c1	105% (inactive)	96.3% (inactive)	83.4% (inactive)	104% (inactive)	98.6% (inactive)	101% (inactive)	100% (inactive)	91.8% (inactive)	103% (inactive)	106% (inactive)	96.2% (inactive)	107% (inactive)	101% (inactive)	92.2% (inactive)	97.3% (inactive)	101% (inactive)	94.2% (inactive)	101% (inactive)	98.9% (inactive)	100% (inactive)
COc1ccc2nc(NCCCNCCO)c3sc4ccc(F)cc4c(=O)c3c2c1	-47.9% (active)	-43.7% (active)	54.1% (inactive)	61.5% (inactive)	-33.2% (active)	38.9% (inactive)	85% (inactive)	65.7% (inactive)	-97% (active)	68.9% (inactive)	89% (inactive)	61.1% (inactive)	58.6% (inactive)	38.4% (inactive)	69.3% (inactive)	39.5% (inactive)	7.45% (active)	25.9% (inactive)	-20.8% (active)	-10.4% (active)
Cc1nc(NC(=O)COc2ccc(/C=C3\Cc4ccc(Cl)cc4C3=O)cc2)sc1C	104% (inactive)	114% (inactive)	108% (inactive)	106% (inactive)	99.4% (inactive)	91.9% (inactive)	111% (inactive)	98.8% (inactive)	72.7% (inactive)	132% (inactive)	97.4% (inactive)	103% (inactive)	103% (inactive)	-88.5% (active)	310% (inactive)	93.7% (inactive)	86.1% (inactive)	139% (inactive)	100% (inactive)	83.1% (inactive)
CN(C)CC#Cc1ccc2ncc(C#N)c(Nc3ccc(F)c(Cl)c3)c2c1	32% (inactive)	66% (inactive)	48.1% (inactive)	76.4% (inactive)	63.8% (inactive)	40.5% (inactive)	51.4% (inactive)	42.9% (inactive)	49% (inactive)	69.4% (inactive)	38.3% (inactive)	30.8% (inactive)	35.4% (inactive)	18% (inactive)	27.1% (inactive)	10.5% (inactive)	17.1% (inactive)	-11.8% (active)	81.7% (inactive)	53.7% (inactive)
CCOC(=O)CCN(C(=O)Nc1ccccc1)C1CCCCC1	119% (inactive)	114% (inactive)	83.5% (inactive)	110% (inactive)	118% (inactive)	119% (inactive)	99.2% (inactive)	106% (inactive)	118% (inactive)	131% (inactive)	119% (inactive)	101% (inactive)	117% (inactive)	118% (inactive)	120% (inactive)	110% (inactive)	110% (inactive)	109% (inactive)	107% (inactive)	93.8% (inactive)
CC(C)OC(=O)Nc1ccc(-c2nc(-c3cccc(OCCN4CCOCC4)c3)c(-c3ccnc(Br)c3)[nH]2)cc1	4.55% (active)	1.53% (active)	-19.3% (active)	22.5% (inactive)	17.3% (inactive)	19.7% (inactive)	21.7% (inactive)	15.1% (inactive)	3.35% (active)	0.701% (active)	32.5% (inactive)	50.3% (inactive)	57.6% (inactive)	-15.9% (active)	68.1% (inactive)	28.4% (inactive)	35.5% (inactive)	-9.64% (active)	16.8% (inactive)	0.706% (active)
CC1(C)C2CC1C1(/C=N\Nc3ccccc3)C(C2)C(C#N)(C#N)C1(C#N)C#N (stereo not given)	87.3% (inactive)	102% (inactive)	91.4% (inactive)	96.2% (inactive)	94.8% (inactive)	72.2% (inactive)	94.4% (inactive)	58.5% (inactive)	52.2% (inactive)	106% (inactive)	92.7% (inactive)	89% (inactive)	90% (inactive)	66.6% (inactive)	133% (inactive)	75.9% (inactive)	70.1% (inactive)	97.1% (inactive)	83.7% (inactive)	95.7% (inactive)
O=[N+]([O-])c1ccc(Oc2nc(Nc3ccc(O[C@H]4CO[C@H]5[C@@H]4OC[C@@H]5O)c(Cl)c3)ncc2F)c(Cl)c1	26.2% (inactive)	24.8% (inactive)	-2.13% (active)	56.6% (inactive)	23.6% (inactive)	34% (inactive)	-90.9% (active)	-8.64% (active)	16.7% (inactive)	32.3% (inactive)	21.7% (inactive)	43.8% (inactive)	15.9% (inactive)	-9.77% (active)	44.5% (inactive)	19.3% (inactive)	7.81% (active)	-2.07% (active)	25.1% (inactive)	-3.69% (active)
O=C(Nn1c(NCC(=O)N2c3ccccc3Sc3ccccc32)nnc1-c1ccc(O)cc1)c1ccccc1	98% (inactive)	103% (inactive)	102% (inactive)	107% (inactive)	103% (inactive)	90.7% (inactive)	107% (inactive)	98.9% (inactive)	90.8% (inactive)	115% (inactive)	101% (inactive)	103% (inactive)	90.9% (inactive)	91.1% (inactive)	104% (inactive)	98.8% (inactive)	101% (inactive)	100% (inactive)	-2.21% (active)	125% (inactive)
COc1cc(/C=N/NC(=O)c2ccc(C)nc2)cc(OC)c1OC	97.2% (inactive)	103% (inactive)	79.4% (inactive)	108% (inactive)	102% (inactive)	98.1% (inactive)	96.3% (inactive)	86.7% (inactive)	94.8% (inactive)	117% (inactive)	79.3% (inactive)	90.4% (inactive)	102% (inactive)	65.6% (inactive)	81.3% (inactive)	91.2% (inactive)	79.8% (inactive)	93.2% (inactive)	87% (inactive)	57.8% (inactive)
